Screening results from PubChem.
PLK1 PBD block = blocks phosphopeptide binding to human PLK1 polo-box domain. P53350. Plk1 PBD binding of FITC phosphopeptide, fluorescence polarization. Potency, µM, for inactives: max response, negative = inhibition, most hits filed as inhibitors. hit rate 2.8% among 360,000; note: series mostly up to about 57 µM; % is set by controls: 0 for no effect and ±100 for the full control effect; nearly all actives have a fitted effect of over 65% in size
JMJD2A Tudor inh = inhibitors of human JMJD2A Tudor domain. hit rate 4.4% among 390,000. AID 504339. Potency, µM (doses to about 114 µM), for the others: top-dose activity change, negative = inhibition, hits mostly inhibitors. AlphaScreen JMJD2A-Tudor / H3K4me3 peptide binding. O75164; note: % is set by controls: 0 for no effect and ±100 for the full control effect; nearly all actives have a fitted effect of over 50% in size
Target sequence (O75164 whole entry, looked up, the tested form may be a part): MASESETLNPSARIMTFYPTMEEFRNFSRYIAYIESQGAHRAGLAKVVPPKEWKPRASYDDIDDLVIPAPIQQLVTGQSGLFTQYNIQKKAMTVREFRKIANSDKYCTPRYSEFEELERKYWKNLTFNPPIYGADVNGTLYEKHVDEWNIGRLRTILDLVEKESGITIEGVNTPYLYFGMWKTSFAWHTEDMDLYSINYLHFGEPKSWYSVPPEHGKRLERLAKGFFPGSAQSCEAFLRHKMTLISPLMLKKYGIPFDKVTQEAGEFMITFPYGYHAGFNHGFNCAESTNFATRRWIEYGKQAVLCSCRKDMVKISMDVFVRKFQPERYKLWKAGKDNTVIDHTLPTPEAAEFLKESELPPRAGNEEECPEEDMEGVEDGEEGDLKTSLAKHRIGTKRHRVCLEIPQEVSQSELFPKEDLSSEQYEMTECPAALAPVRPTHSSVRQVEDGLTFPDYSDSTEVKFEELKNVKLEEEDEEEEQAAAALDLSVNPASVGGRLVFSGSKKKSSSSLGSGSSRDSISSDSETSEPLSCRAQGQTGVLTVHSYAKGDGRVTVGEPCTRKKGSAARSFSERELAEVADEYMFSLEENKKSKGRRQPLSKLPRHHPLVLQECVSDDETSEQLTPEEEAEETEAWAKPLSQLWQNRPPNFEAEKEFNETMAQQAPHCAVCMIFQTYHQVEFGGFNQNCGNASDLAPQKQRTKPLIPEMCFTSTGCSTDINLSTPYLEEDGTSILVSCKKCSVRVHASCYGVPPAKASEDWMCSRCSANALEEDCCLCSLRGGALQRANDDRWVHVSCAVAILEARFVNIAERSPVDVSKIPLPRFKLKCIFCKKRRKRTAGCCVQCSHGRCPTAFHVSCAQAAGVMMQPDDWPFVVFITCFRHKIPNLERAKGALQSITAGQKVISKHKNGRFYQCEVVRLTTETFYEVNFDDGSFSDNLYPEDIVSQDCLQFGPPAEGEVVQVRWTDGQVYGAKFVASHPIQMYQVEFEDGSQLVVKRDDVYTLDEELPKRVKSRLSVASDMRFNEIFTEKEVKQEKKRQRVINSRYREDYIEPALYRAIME
G9a inh = blocks human histone lysine methyltransferase G9a. AID 504332. hit rate 8.8% among 350,000. G9a H3K9 monomethylation, AlphaScreen, 2 h. Q96KQ7. Potency, µM (doses to about 102 µM), inactives show at the highest dose activity, negative = inhibition, usual class: inhibitors; note: % is set by controls: 0 for no effect and ±100 for the full control effect; nearly all actives have a fitted effect of over 75% in size
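AlphaScreen read-out: biotin-H3K9 peptide (500 nM) methylation by 20 nM enzyme with 20 uM SAM, 2 h at room temperature after 15 min compound preincubation; anti-monomethyl H3K9 antibody plus donor/acceptor beads, 10 min dark.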
Sfp inh = blocks B. subtilis Sfp PPTase activity; Potency, µM, for the others: largest response in the series, negative = inhibition, actives largely listed as inhibitors; hit rate 3.5% among 310,000; Biochemical Sfp PPTase activity, qHTS;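 note: the enzyme is Sfp with the accession as filed and its product quenches rhodamine fluorescence; 0% = enzyme reaction without inhibitor and -100% = no enzyme wells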
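Sfp 15 nM + cpd, 15 min RT; start w/ rhodamine-CoA 5 uM, BHQ-2-YbbR 12.5 uM (final); 50 mM Hepes pH 7.6, 10 mM MgCl2, 0.01% NP-40, 0.01% BSA; read 525/598 nm at 0 and 30 min.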
BAZ2B block = BAZ2B (human) inhibition; Q9UIF8; AlphaScreen BAZ2B-H3K14Ac peptide displacement; Potency, µM (doses to about 114 µM), without a hit: top-dose activity change, negative = inhibition, hits mostly inhibitors; hit rate 4.4% among 360,000; AID 504333; note: % is set by controls: 0 for no effect and ±100 for the full control effect; nearly all actives have a fitted effect of over 60% in size
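Compounds, titrated to a top concentration of 110 uM, were incubated 30 min at room temperature with preformed BAZ2B/acetyl-K14 H3 peptide complex (50 nM each). Proximity signal was measured by AlphaScreen after 20 min with beads.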
HP1b binding inh = blocks HP1-beta chromodomain binding to methylated histone tails. P83916. AlphaScreen HP1-beta / biotin-H3K9me3 peptide binding. Potency, µM (top dose mostly 114 µM), for inactives: at the highest dose activity change, negative = inhibition, usual class: inhibitors. hit rate 0.56% among 390,000. AID 540317; note: nearly all actives have a fitted effect of over 70% in size
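AlphaScreen: HP1-beta (50 nM) preformed 30 min with biotin-H3(1-18)K9me3 peptide (50 nM) in PBS pH 7.4, 0.01% Tween-20. Compound added for 30 min at RT, then streptavidin donor/nickel chelate acceptor beads (10 ug/mL) for 30 min.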
Numbers without * were called inactive; ? = inconclusive; · = no result shown; [ ] = remark or other dose. Shown are actives, neighbours in structure and some others; about 12% of the full set was active somewhere. Calls come from the whole dose curve; as a rule, active = well fitted curve in the direction sought with a large enough effect; inconclusive = small, poorly fitted or top-dose-only effect, or another doubt; inactive = no such curve, though single readings can be large; an effect the other way counts as inactive or inconclusive. Potency is the fitted concentration of half-maximal effect.

SMILES	PLK1 PBD block	JMJD2A Tudor inh	G9a inh	Sfp inh	BAZ2B block	HP1b binding inh
CCN1CCN(CCNC(=O)c2ccc(/C=C3\Sc4ccccc4N(Cc4ccccc4F)C3=O)cc2)CC1	?	56.2µM*	50.1µM*	79.4µM*	?	6.7%
CCOc1ccc(S(=O)(=O)Nc2cccc(-c3ccc(N4CCC(C)CC4)nn3)c2)cc1	·	-28.4%	25.1µM*	·	-9.5%	-10.7%[57 µM]
COc1ccc(CN2CCNC(=O)C2CC(=O)N(C)C2CCOCC2)cc1OC (centres undefined)	-9.9%	·	·	·	·	·
O=C(/C=C/c1ccccc1)c1ccc(O)cc1O	·	·	-24.3%[2.33 µM]	-13.2%	·	·
O=C1NCCC/C1=N\Nc1ccc(Br)cc1	?	?	50.1µM*	16.4%	-3.6%	-15.9%
O=C(COCc1cc(-c2ccc(F)cc2)on1)Nc1cc(Cl)cc(Cl)c1	·	-4.0%	11.1%[59 µM]	·	8.0%	16.3%
CN1CCN(C(=S)NCCc2ccccc2)CC1	-2.1%	4.47µM*	6.31µM*	-21.5%	44.7µM*	56.2µM*
COc1ccc(Nc2nc(N/N=C/c3ccc(N(C)C)cc3)nc(C)c2[N+](=O)[O-])cc1	0.9%	?	5.01µM*	0.7%	?	-7.8%
CCn1c(=O)n(C2=C(CO)CN(CC3CCCCCCC3)CC2)c2ccccc21	·	·	·	-1.0%	·	·
CCCCc1nc2sc3c(=O)[nH]c(=S)[nH]c3c2c2c1CCC2	-18.6%	20µM*	·	·	·	38.8%
N#Cc1nc(COc2ccccc2)oc1N1CCOCC1	1.1%	2.8%	-2.7%[12.7 µM]	-1.1%	-5.1%	21.1%
CN(C)c1ccc(O)c2c1CC1CC3[C@@H](N(C)C)C(=O)C(C(N)=O)C(=O)[C@]3(O)C(=O)C1C2=O (some centres undefined)	-6.2%	8.91µM*	·	·	·	15.8%
CC(Sc1nncn1C)C(=O)Nc1ccc(N2CCCCC2)cc1 (centres undefined)	3.4%	-19.3%	17.4%[2.33 µM]	·	-5.2%	20.4%
CCOC(=O)c1ccc(NC(=O)Cc2coc3cc(C)cc(C)c23)cc1	·	8.0%	-3.6%[59 µM]	·	-2.9%	43.5%
COC(=O)C1=C(C(=O)OC)[C@@H]2N(Cc3ccccc3)c3ccccc3[C@@]23C[C@@H](C(=O)OC)N(S(=O)(=O)c2ccc(Br)cc2)C3=N1	·	·	·	0.2%	·	·
CCN1C(=O)[C@H]2[C@H]3CN=C(SCC4CC4)N3[C@@](Cc3ccccc3)(C(=O)OC)[C@H]2C1=O	-17.8%	89.1µM*	·	·	·	9.1%
CCCN1C(=O)c2cc(C(=O)Nc3ccc(OC)cc3OC)ccc2C1Nc1ccc(OC)cc1OC (centres undefined)	-8.1%	28.2µM*	22.4µM*	6.7%	?	-20.3%
COc1ccc(-n2nc(N)c(C(N)=O)n2)cc1	18.9µM*	-23.3%[11.4 µM]	44.7µM*	9.6%	?	-19.0%
CN(C(=O)CC1C(=O)NCCN1Cc1ccoc1)C1CCOCC1 (centres undefined)	-12.5%	-10.7%	?	5.3%	-15.8%	13.2%
CCOC(=O)C1NN=C(C(=O)c2ccccc2)C1c1ccc(OC)cc1 (centres undefined)	-7.5%	-11.4%	-7.3%[59 µM]	-1.8%	-26.3%	29.5%
COc1ccc(C2Nc3ccccc3C(=O)N2Cc2cccc3ccccc23)cc1COc1ccc(NC(C)=O)cc1 (centres undefined)	·	79.4µM*	·	·	·	·
NC1(C(=O)O)CCCC1	·	·	-32.6%[2.33 µM]	-10.7%	·	·
Cc1noc(C)c1S(=O)(=O)N1CCN(c2ccccc2Cl)CC1	-5.3%	16.6%	-13.2%	·	-0.8%	64.0%
Cc1ccccc1NC(=O)Cc1nnc(SCC(=O)Nc2ccccc2)n1C	-2.4%	-8.6%	-1.1%[59 µM]	10.8%	-20.3%	53.0%
COc1cccc(-c2cc(C(F)(F)F)c(C#N)c(=O)[nH]2)c1	23.8µM*	?	3.9%	9.0%	10.1%	26.3%
COc1ccccc1C1C(C(=O)c2cc3ccccc3o2)=C(O)C(=O)N1c1cc(C)on1 (centres undefined)	-15.6%	-34.5%	50.1µM*	24.5%	-26.0%[57.1 µM]	0.9%[57 µM]
